{"source": "PubChem BioAssay (NCI)", "note": "Values joined by “and” are separate entries in the source; they are usually repeats but may differ in a detail not shown here. Equal values may be shown once. About 83,000 compounds went through this panel and 20% of them were active in at least one assay; those are over-represented in the sample as a whole.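 Single-dose data. Exposure time 48 hours. Values below 10 considered active.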 Unmarked numbers belong to inactive results. Active and inactive are the calls of the source.", "data": [{"tested_on": "UO-31 renal", "assay": "NCI-60 one-dose screen, 48 h (100 = growth as untreated, 0 = no growth, -100 = all killed)", "conditions": "4.75 µM", "protocol": "(§1) Growth inhibition of the UO-31 human tumor cell line is measured as a screen for anti-cancer activity. Cells are grown in 96 well plates and exposed to the test compound for 48 hours. Compounds are tested at a single concentration, which is 10^-5 M for most compounds. The reported endpoint is percent growth (GI% or GIPRCNT), where numbers from 0 - 100% represent growth inhibition, and numbers from -100% - 0 represent cell death. For example, a value of 40 represents 60% growth inhibition. A value of 0 means no net growth occurred over the course of the experiment. A value of -40 indicates 40% of cells at the beginning of the experiment died by the end of the experiment. A value of -100 means all cells are dead at the end of the experiment.\n(§2) NCI-60 Human Tumor Cell Lines Screen was performed using the standard one-dose NCI protocol, which is described in more detail at https://dtp.cancer.gov/discovery_development/nci-60/default.htm.\n(§3) Compounds with GIPRCNT values below 10 were considered active. Activity score was based on GIPRCNT using the following formula: […]\n(§4) Score is 0 for GIPRCNT values of 100 or above, 50 for GIPRCNT values of 0, and 100 for GIPRCNT values of -100.", "values": [{"molecule": "CC(=O)OCC1OC([S-])C(OC(C)=O)C(OC(C)=O)C1OC(C)=O.[Au+].c1ccc(CN2[CH-]N(Cc3ccccc3)C(c3ccccc3)=C2c2ccccc2)cc1", "growth": "3.56% (active)"}]}, {"tested_on": "UO-31 renal", "assay": "NCI-60 one-dose screen, 48 h (100 = growth as untreated, 0 = no growth, -100 = all killed)", "conditions": "10 µM", "protocol": "as §1, §2, §3, §4", "values": [{"molecule": "CC(=O)OCC1OC([S-])C(OC(C)=O)C(OC(C)=O)C1OC(C)=O.[Au+].c1ccc(CN2[CH-]N(Cc3ccccc3)C(c3ccccc3)=C2c2ccccc2)cc1", "growth": "-70.5% (active)"}]}, {"tested_on": "UO-31 renal", "assay": "NCI-60 one-dose screen, 48 h (100 = growth as untreated, 0 = no growth, -100 = all killed)", "conditions": "10 µM unless noted", "protocol": "as §1, §2, §3, §4", "values": [{"molecule": "COc1cc(C=C2C(=O)NC(=O)NC2=O)ccc1O", "growth": "94.4%"}, {"molecule": "Cc1nc2ccccc2c(=O)n1-c1ccccc1F", "growth": "88.1%"}, {"molecule": "Cc1ccccc1-n1c(/C=C\\c2ccccn2)nc2ccccc2c1=O", "growth": "54.7%"}, {"molecule": "CC(=O)OC1CC2(O)C(CCC3(C)C(c4ccc(=O)oc4)CCC32O)C2(C)CCC(OC3OC(CO)C(O)C(O)C3O)C=C12", "note": "(stereo not given)", "growth": "-80.8% (active)"}, {"molecule": "C/C(=C\\c1ccn(-c2ccc(N)cc2F)n1)[C@@H]1C[C@@H]2O[C@]2(C)CCC[C@H](C)[C@H](O)[C@@H](C)C(=O)C(C)(C)[C@@H](O)CC(=O)O1", "growth": "29.1%"}, {"molecule": "Oc1ccccc1C=NCCN=Cc1ccccc1O", "growth": "92.3%"}, {"molecule": "Nc1cccnc1", "growth": "107%"}, {"molecule": "CCCCOCCOP(=O)(OCCOCCCC)OCCOCCCC", "growth": "100%"}, {"molecule": "Cc1cc2c(cc1-c1ccnc(/C=C/C(=O)O)c1)C(C)(C)CCC2(C)C", "growth": "62.1%"}, {"molecule": "O=[N+]([O-])c1c(Cl)cc(Cl)c([N+](=O)[O-])c1Cl", "growth": "151%"}, {"molecule": "C#COc1cccc(Nc2ncnc3cc(NC(=O)CF)ccc23)c1", "growth": "60.9% [6.25 µM]"}, {"molecule": "CC[CH2][Sn]([Cl])([Cl])[CH2]CC.Oc1ccccc1C=NCCN=Cc1ccccc1O", "growth": "53.9% and 32.8%"}, {"molecule": "CC(=O)c1cccc(S(=O)(=O)F)c1", "growth": "83%"}, {"molecule": "COc1ccn(C)c(=O)c1C#N", "growth": "87.2%"}, {"molecule": "Cc1cc(N(CCCl)CCCl)ccc1C=Nc1ccc(-c2csc(-c3ccccc3)n2)cc1", "growth": "59.9%"}, {"molecule": "C[C@]12C[C@H](c3ccoc3)OC(=O)[C@H]1CC[C@@]1(C)[C@@H]2[C@H]2C=C[C@]1(O)C(=O)O2", "growth": "88%"}, {"molecule": "CCOC(=O)C1C(C=C(C)C)C1(C)C", "note": "(stereo not given)", "growth": "120%"}, {"molecule": "NC(=O)c1c(Br)c(Br)c(Br)c(Br)c1C(=O)O", "note": "(tested in a mixture with another compound)", "growth": "72.4% and 51.5%"}, {"molecule": "CC(C)CCC1C(=O)NC(=O)NC1=O", "growth": "86.9%"}, {"molecule": "O=S(OO)c1cc(Cl)c(O)c(Cl)c1", "note": "(stereo not given)", "growth": "84.2%"}, {"molecule": "O=Cc1cn(Cc2ccccc2)c2ccccc12", "growth": "55.6%"}, {"molecule": "O=C1CN2CCC1CC2", "growth": "84.6%"}, {"molecule": "O=C(O)C(F)F", "growth": "94.9%"}, {"molecule": "Cc1cc(N(CCCl)CCCl)ccc1/C=N\\NC(=O)c1cccnc1", "growth": "80.3% and 83.4%"}, {"molecule": "C=C1C(=O)OC2CC3(C)OC3C3OC3C3=CC(OC3=O)C12", "note": "(stereo not given)", "growth": "44.3% and 44.2%"}, {"molecule": "Cc1ccc(S(=O)(=O)n2cc([C@@]3(O)C[C@H](CSC#N)OC3=O)c3ccccc32)cc1", "growth": "56.2%"}, {"molecule": "CCOC(=O)c1ccccc1C(=O)OCC", "growth": "84.8%"}, {"molecule": "O=S(=O)(F)c1cccc(Cl)c1C[P+](c1ccccc1)(c1ccccc1)c1ccccc1", "growth": "88.3%"}, {"molecule": "O=C(O)c1ccccc1N(CCO)CCCl", "growth": "88.2%"}, {"molecule": "N#CCc1ccc(CC#N)cc1", "growth": "89.8%"}, {"molecule": "O=C(Cc1ccccc1)NC(O)C(Cl)(Cl)Cl", "note": "(stereo not given)", "growth": "93.8%"}, {"molecule": "CNC(=O)Oc1ccc(Cl)cc1SSc1cc(Cl)ccc1OC(=O)NC", "growth": "64.6%"}, {"molecule": "C[C@]12CCc3sc(Nc4ccc(F)cc4)nc3C1=CC[C@@H]1[C@@H]2CC[C@]2(C)C(=O)CC[C@@H]12", "growth": "59.8%"}, {"molecule": "CC[C@H](C)[C@H](NC(=O)[C@H]1CCCCN1C)C(=O)N(C)[C@H](C(=O)NC12CC(C(=O)N[C@@H](Cc3ccccc3)C[C@H](C)C(=O)OC)(C1)C2)C(C)C", "growth": "95.1%"}, {"molecule": "Cc1cc[n+](CCc2ccccc2)cc1", "growth": "57.8% and 85.1%"}, {"molecule": "CCC(=O)C(CC(C)N1CCCCCC1)(c1ccccc1)c1ccccc1", "note": "(stereo not given)", "growth": "67.3%"}, {"molecule": "COc1cc(C2C3=C(CCCC3=O)N(CCO)c3cc4c(cc32)CCC4)cc(OC)c1OC", "note": "(stereo not given)", "growth": "67.8%"}, {"molecule": "O=[N+]([O-])c1ccc(OCc2ccc(S(=O)(=O)F)c(Cl)c2)c(Cl)c1", "growth": "70%"}]}]}
